VHR inh abs = VHR1 phosphatase inhibitors, primary screen, biochemical, absorbance, uHTS. hit rate 0.52% among 290,000. AID 1654, 2009. Dual specificity protein phosphatase 3 (Homo sapiens), P51452. inhibition, % at 13.3 µM. recombinant VHR phosphatase, pNPP absorbance; in the data active means inhibition above about 50%
Target sequence (P51452 whole entry, looked up): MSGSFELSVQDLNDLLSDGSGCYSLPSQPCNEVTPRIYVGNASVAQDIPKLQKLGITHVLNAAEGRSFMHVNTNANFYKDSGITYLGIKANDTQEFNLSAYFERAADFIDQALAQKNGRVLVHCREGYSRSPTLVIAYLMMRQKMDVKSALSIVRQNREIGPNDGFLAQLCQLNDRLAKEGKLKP
SARS 3CLpro inh-1 = SARS-CoV 3CLpro protease inhibitors, primary screen, biochemical, quenched FRET; recombinant SARS-CoV 3CLpro, quenched FRET peptide cleavage; inhibition, % at 6 µM; AID 1706, 2009; Replicase polyprotein 1ab (Severe acute respiratory syndrome coronavirus), P0C6X7; hit rate 0.14% among 290,000; in the data active means inhibition above about 12%
CCHFV vOTU inh = CCHFV vOTU protease inhibitors, primary screen, biochemical, Pep-AMC substrate, fluorescence | Crimean-Congo hemorrhagic fever virus L polyprotein viral ovarian tumor (vOTU) protease … | inhibition, % at 11.5 µM | hit rate 0.55% among 370,000 | AID 651958, 2012; in the data active means inhibition above about 30%
RecA splice inh = Mtb RecA intein splicing inhibitors, primary screen, biochemical, fluorescence, HTS; hit rate 0.75% among 290,000; inhibition, % (test concentration not listed); Protein RecA (Mycobacterium tuberculosis (strain ATCC 25618 / H37Rv)), P9WHJ3; cell-free RecA intein splicing; in the data active means inhibition above about 30%
SARS 3CLpro inh-2 = confirmation of SARS coronavirus 3C-like protease inhibitors, retest, confirmation, biochemical | shares compounds with SARS 3CLpro inh-1 | QFRET protease activity assay, 3CLpro | inhibition, % at 6 µM | hit rate 36% among 380; in the data active means inhibition above about 13%
GFP chromophore = counter-screen: blocks GFP chromophore formation, dose response, counter-screen, biochemical, fluorescence, homogeneous; shares compounds with RecA splice inh; cell-free GFP chromophore formation; EC50, µM; hit rate 83% among 2,100; call rule not given here
Of the large screens only hits and unclear results are named; the others gave an inactive call (follow-up assays come after a bar, where shown). Hits are enriched below; roughly 1.5% of the tested compounds scored in any of these assays.

C/C(=N\NC(=O)c1c(Cl)cnn1C)c1ccc(NC(=O)c2ccncc2)cc1	none
COc1ccc(C=O)cc1-c1cc(C(C)=O)c2n(c1=O)CCC2	none (no result: VHR inh abs, SARS 3CLpro inh-1, RecA splice inh)
Cc1ccc(C(=O)CSc2nnc(CNc3ccc(C)cc3C)n2Cc2ccco2)cc1	SARS 3CLpro inh-1 12.7 | SARS 3CLpro inh-2 inactive
N#CCC(=O)N/N=C/c1cn(Cc2ccccc2C#N)c2ccccc12	none (no result: RecA splice inh)
O=C(O)CCC(=O)Nc1ccc(N=Nc2ccccc2)cc1	none (no result: CCHFV vOTU inh)
CCCN(C(=O)C1CCCN(c2ncnc3c2nc2n3CCCCC2)C1)c1ccccc1C (stereo not given)	none (no result: VHR inh abs, SARS 3CLpro inh-1, RecA splice inh)
N#CCC(=O)N/N=C/c1c(-c2ccccc2)n(-c2ccccc2)c2ccccc12	SARS 3CLpro inh-1 21.7 | SARS 3CLpro inh-2 23.2
O=C(Nc1nc(-c2cccs2)cs1)c1ccc(Cl)cc1	SARS 3CLpro inh-1 12.8 | SARS 3CLpro inh-2 inactive
CN(Cc1ccccc1C#N)S(=O)(=O)c1cccs1	none
CCN(CC)C(=O)CSc1nnc(COc2ccc(OC)cc2)n1N	none
O=C(CCl)N(CCc1ccccc1)CCc1ccccc1	SARS 3CLpro inh-1 16.4, RecA splice inh 73.8 | SARS 3CLpro inh-2 23.9 | GFP chromophore 20.1
CCNC(=S)N(CCc1c(C)[nH]c2ccc(F)cc12)Cc1cccnc1	none
CCCNC(=O)C[C@H]1CC[C@H]2[C@@H](COc3ccc(NC(=O)c4cncs4)cc3C(=O)N2C)O1	none (no result: VHR inh abs, SARS 3CLpro inh-1, RecA splice inh)
Cc1nc(Cc2nnc(SC(C)C(=O)Nc3cccc(C#N)c3)o2)cs1 (stereo not given)	none (no result: VHR inh abs, SARS 3CLpro inh-1, CCHFV vOTU inh)
O=C(O)COc1ccc(Br)cc1C(c1c(C(=O)O)[nH]c2ccccc12)c1c(C(=O)O)[nH]c2ccccc12	SARS 3CLpro inh-1 13.1 (no result: CCHFV vOTU inh, RecA splice inh) | SARS 3CLpro inh-2 16.1
CCOC(=O)C1(COCc2ccccc2)CCCCC1=O (stereo not given)	none (no result: VHR inh abs, SARS 3CLpro inh-1, RecA splice inh)
C[C@H](CO)N1C[C@H](C)[C@H](CN(C)C(=O)Nc2cccc(F)c2)Oc2cc(Br)ccc2S1(=O)=O	none (no result: VHR inh abs, SARS 3CLpro inh-1, RecA splice inh)
O=C(N[C@@H](Cc1ccc(Br)cc1)C(=O)O)OCC1c2ccccc2-c2ccccc21	SARS 3CLpro inh-1 12.4 | SARS 3CLpro inh-2 inactive
Cc1cccc(NS(=O)(=O)c2nnc(NC(=O)c3ccc(Cl)cc3)s2)c1	SARS 3CLpro inh-1 13.2 | SARS 3CLpro inh-2 inactive
Cc1cccc(Nc2n[nH]c(=S)s2)c1C	none
O=C(O)c1ccc(N2N=C(c3ccccc3)CC2c2ccccc2)cc1 (stereo not given)	SARS 3CLpro inh-1 13.2 | SARS 3CLpro inh-2 inactive
CCCCCc1c2c(cc(O)c1C(=O)O)OC(=O)c1c(cc(OC)cc1C(=O)CCCC)O2	SARS 3CLpro inh-1 15.2, RecA splice inh 30.8 (no result: CCHFV vOTU inh) | SARS 3CLpro inh-2 inactive | GFP chromophore 12.1
O=Cc1c(C(=O)O)n(CC(=O)O)c2ccccc12	SARS 3CLpro inh-1 13.3 | SARS 3CLpro inh-2 inactive
COc1ccc(COc2ccc(C3C(S(=O)(=O)c4ccccc4)CON3C)cc2OC)cc1 (stereo not given)	SARS 3CLpro inh-1 13.8 | SARS 3CLpro inh-2 inactive
N/C(=N\S(=O)(=O)c1cc(C(F)(F)F)cc(C(F)(F)F)c1)c1ccc(Cl)cc1	SARS 3CLpro inh-1 14.2 | SARS 3CLpro inh-2 inactive
COc1ccc(N(Cc2cc(=O)[nH]c3ccccc23)C(=O)CCl)cc1	SARS 3CLpro inh-1 16.2 (no result: RecA splice inh) | SARS 3CLpro inh-2 24.6 | GFP chromophore 15.3
COc1ccc(NC(=O)CC2C(=O)NCCN2C(=O)Nc2ccc(C(F)(F)F)cc2)cc1 (stereo not given)	SARS 3CLpro inh-1 13.1 | SARS 3CLpro inh-2 inactive
O=C(Nc1ccc(C(=O)NC2CCCCC2)cc1)c1cccnc1	none
C/C(=N\NC(=O)c1ccc(Cl)c(Cl)c1)c1cccc(NC(=O)C(C)C)c1	SARS 3CLpro inh-1 22.6 | SARS 3CLpro inh-2 inactive
Cc1ccc2c(c1Cl)NC(C(=O)O)C1CC(Sc3ccccc3[N+](=O)[O-])C(Cl)C21 (stereo not given)	none (no result: CCHFV vOTU inh, RecA splice inh)
Cc1ccc2c(c1)c1c(c(=O)n(-c3ccccc3C)c(=O)n1CC(=O)NCC1CCCO1)n2C (stereo not given)	none
Cc1nn(-c2ccccc2)c(N)c1C(c1ccccc1)c1c(C)nn(-c2ccccc2)c1N	SARS 3CLpro inh-1 13.9 | SARS 3CLpro inh-2 inactive
Cc1ccc(NC(=O)CN(C)C(=O)c2cccnc2Nc2cccc(C(F)(F)F)c2)cc1	SARS 3CLpro inh-1 12.6 | SARS 3CLpro inh-2 inactive
Cc1ccc(O)c(Nc2ncnc3ccccc23)c1	SARS 3CLpro inh-1 13.4 (no result: RecA splice inh) | SARS 3CLpro inh-2 inactive
O=C(CN1C(=O)C(=O)N(C2CCCC2)C1=O)Nc1ccc(OC(F)F)cc1	none (no result: VHR inh abs, SARS 3CLpro inh-1, RecA splice inh)
O=C(NCc1ccccn1)C1CC(c2ccc(F)cc2)=NO1 (stereo not given)	none
Cc1ccc(-c2cc(NC(=O)c3ccccc3[N+](=O)[O-])n[nH]2)cc1	SARS 3CLpro inh-1 15.7 | SARS 3CLpro inh-2 14.5
Cc1cccc(NS(=O)(=O)c2nnc(NC(=O)c3cccc(C)c3)s2)c1	SARS 3CLpro inh-1 12.4 | SARS 3CLpro inh-2 inactive
O=C(Nc1ccc(NC(=S)NC(=O)c2ccccc2Cl)cc1)c1cccc(Cl)c1	SARS 3CLpro inh-1 15.7 (no result: VHR inh abs, RecA splice inh) | SARS 3CLpro inh-2 inactive
CC(C)NC(=O)CN1CCN(c2ncccn2)CC1	SARS 3CLpro inh-1 12.3 | SARS 3CLpro inh-2 inactive
CCc1ccc(S(=O)(=O)/N=C2\C=C(Nc3ccc(C(=O)O)cc3)C(=O)c3ccccc32)cc1	SARS 3CLpro inh-1 16.8, CCHFV vOTU inh 111.8, RecA splice inh 91.0 | SARS 3CLpro inh-2 inactive | GFP chromophore 0.243
Cc1c(C)n(Cc2ccc(F)cc2)c2ccc(C(=O)NCCN3CCOCC3)cc12	none
O=[N+]([O-])c1ccc(Cl)cc1Sc1nc2ccccc2o1	none
O=S(=O)(c1ccccc1)c1ncc(C(F)(F)F)cc1O	none
Cn1ncc(Cl)c1C(=O)Nc1ccc2c(c1)OCO2	SARS 3CLpro inh-1 13.1 | SARS 3CLpro inh-2 inactive
O=C(Nc1cc(C(F)(F)F)ccc1N1CCCCC1)C1=COCCO1	none (no result: VHR inh abs, SARS 3CLpro inh-1, RecA splice inh)
CC(C)(C)c1ccc(C(=O)Nc2ccc(S(=O)(=O)Nc3cnc4ccccc4n3)cc2)cc1	SARS 3CLpro inh-1 14.1 (no result: VHR inh abs) | SARS 3CLpro inh-2 inactive
Cc1ccc(NC(=O)CCC(=O)NNC(=O)C(c2ccccc2)c2ccccc2)c(C)c1	SARS 3CLpro inh-1 14.0 (no result: RecA splice inh) | SARS 3CLpro inh-2 inactive
Cc1ccn(CC(=O)NC2CC(C)(C)Cc3c2cnn3-c2ccc(F)cc2)n1 (stereo not given)	none
C/C(Cn1nnc([N+](=O)[O-])n1)=N\NC(=O)c1ccc(Cl)c(Cl)c1	SARS 3CLpro inh-1 13.7 | SARS 3CLpro inh-2 inactive
CC(=O)c1cc(-c2ccccc2)[nH]c1N1CCOCC1	SARS 3CLpro inh-1 45.6 | SARS 3CLpro inh-2 inactive
CCSc1nnc(-c2ccc(C)cc2)c2ccccc12	none
Cc1ccc(C2=NN(C(=O)CCl)C(c3ccco3)C2)o1 (stereo not given)	SARS 3CLpro inh-1 47.4, RecA splice inh 62.8 | SARS 3CLpro inh-2 60.8 | GFP chromophore 39.7
